A selection: hits, their analogues and other compounds. The true share with any hit is near 3.3%.
SARS PLP yeast: SARS-CoV PLP inhibition in yeast; S. cerevisiae expressing SARS-CoV PLpro, growth rescue; Potency, µM (highest dose often 32.9 µM), inactives show at the highest dose activity, positive = growth rescue, actives largely listed as activators; actives 0.19% (n = 330,000); calls by dose curve; also: 0% is about no effect; nearly all actives have a fitted effect of over 55% in size
TbPYK inhibitor: T. brucei pyruvate kinase inhibition | Q57TT1 | TbPYK enzyme, Kinase-Glo Plus ATP luminescence, 45 min | Potency, µM (highest dose often 76.8 µM), without a hit: at the highest dose activity, negative = inhibition, hits mostly inhibitors | actives 0.12% (n = 410,000) | AID 624173; also: % is scaled to controls: 0 for no effect and ±100 for the full control effect; nearly all actives have a fitted effect of over 50% in size
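Quantitative HTS: titrated library compounds versus trypanosomal pyruvate kinase in TEA buffer (pH 7.2) containing KCl, MgCl2, BSA and Tween-20. Reactions were initiated with ADP, 130 uM final. Kinase-Glo Plus luminescence was read after 45 min at RT.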
AmpC inh no detg: blocks E. coli AmpC beta-lactamase in detergent-free assay; Potency, µM (doses to about 57.1 µM), for inactives: at the top dose activity change, negative = inhibition, most hits filed as inhibitors; actives 0.52% (n = 330,000); AmpC nitrocefin hydrolysis, absorbance 480 nm, 0.0001% Triton; P00811;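 also: plate controls were no compound for no effect and no enzyme for full effect; nearly all actives have a fitted effect of over 20% in size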
Target sequence (P00811 whole entry, looked up): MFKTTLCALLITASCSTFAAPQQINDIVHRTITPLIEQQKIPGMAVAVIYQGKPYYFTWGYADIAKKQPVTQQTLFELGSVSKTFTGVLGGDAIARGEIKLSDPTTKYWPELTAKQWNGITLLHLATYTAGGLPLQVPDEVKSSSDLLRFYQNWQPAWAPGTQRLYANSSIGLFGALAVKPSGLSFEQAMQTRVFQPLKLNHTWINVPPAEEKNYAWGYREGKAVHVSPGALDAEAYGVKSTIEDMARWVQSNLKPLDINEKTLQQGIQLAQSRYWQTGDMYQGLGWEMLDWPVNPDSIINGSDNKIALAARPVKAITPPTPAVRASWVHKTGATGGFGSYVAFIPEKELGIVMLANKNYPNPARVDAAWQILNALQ
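20 mM phosphate pH 7.0 + 0.01% (detergent screen) or 0.0001% Triton X-100; 5.3 nM AmpC reagent; cpd preinc 15 min RT; nitrocefin (800 uM stock) to start; A480 q20 s × 4 min; Activity was normalised to no-enzyme and no-compound control wells.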
AmpC inh detg: AmpC beta-lactamase inhibition with detergent present. AmpC hydrolysis of nitrocefin, absorbance 480 nm, 0.01% Triton. Potency, µM (highest dose often 114 µM), for the others: at the top dose activity change, negative = inhibition, actives largely listed as inhibitors. actives 0.041% (n = 370,000). AID 485294;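 also: 0% = no-compound wells and -100% = no-enzyme wells; nearly all actives have a fitted effect of over 25% in size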
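20 mM phosphate pH 7.0 + 0.01% (detergent screen) or 0.0001% Triton X-100; 5.3 nM AmpC reagent; cpd preinc 15 min RT; nitrocefin (800 uM stock) to start; A480 q20 s × 4 min; Activity was normalised to no-enzyme and no-compound control wells.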
Sm TGR inh: S. mansoni TGR enzyme inhibition; Q962Y6; purified TGR, DTNB reduction, TNB absorbance 405 nm; Potency, µM (doses to about 114 µM), for the others: at the highest dose activity change, negative = inhibition, actives largely listed as inhibitors; actives 3% (n = 360,000); AID 485364; also: % is scaled to controls: 0 for no effect and ±100 for the full control effect; nearly all actives have a fitted effect of over 60% in size
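Kinetic colorimetric format: TGR-catalysed, NADPH-driven DTNB reduction monitored via TNB absorbance. Enzyme dispensed at 20 nM; compound exposure 15 min at room temperature before reaction start.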
RE007 growth inh: less growth of the S. pombe RE007 Vpr strain; S. pombe RE007 Vpr strain, BacTiter-Glo ATP luminescence, 24 h; Potency, µM (highest dose often 92.2 µM), for inactives: at the highest dose activity change, negative = less growth, hits mostly inhibitors; actives 0.21% (n = 360,000); active = well fitted falling curve with a large enough effect; inconclusive = small, poorly fitted or top-dose-only effect; inactive = no such curve, though single readings can be large or run the other way; also: % is scaled to controls: 0 for no effect and ±100 for the full control effect; nearly all actives have a fitted effect of over 50% in size
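Fission yeast strain RE007, carrying one chromosomally integrated HIV-1 vpr copy, was seeded at OD 0.01 in PMG+AL medium with 23 nL pinned compound. After 24 h at 30 °C and 99% humidity, viability was read by BacTiter-Glo luminescence.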
Numbers without * were called inactive; ? = inconclusive; · = no result given; [ ] = dose if it differs, or a comment. Unless noted, calls follow the shape of the dose curve; as a rule, active = well fitted curve in the direction sought with a large enough effect; inconclusive = small, poorly fitted or top-dose-only effect, or another doubt; inactive = no such curve, though single readings can be large; an effect the other way counts as inactive or inconclusive. Potency is read from the fitted curve at half-maximal effect.

SMILES	SARS PLP yeast	TbPYK inhibitor	AmpC inh no detg	AmpC inh detg	Sm TGR inh	RE007 growth inh
S=c1[nH]nc(Cc2cccc3ccccc23)n1-c1ccccc1	5%	5µM*	-27%	-2%	-17%	11%
COc1ccc(CNC(=O)C(=O)NCC(c2cccs2)S(=O)(=O)c2cccs2)cc1 (stereo not given)	·	-2%	·	-2%	28µM*	·
COc1cc(/C=C/C(=O)c2ccc([N+](=O)[O-])o2)ccc1O	1%	-5%	-11%	-4%	3.2µM*	13µM*
COc1ccc2[nH]c(=O)c(CN(Cc3ccco3)C(c3nnnn3Cc3ccccc3)C(C)C)cc2c1 (stereo not given)	-3%	-11%	-13%	-10%	-32%	11%
COc1ccc(-c2ccc(/C=N/NC(=O)Cc3nnc(N)s3)o2)cc1Cl	0%	-5%	-37%	-9%	56µM*	-23%
Cc1ccc(-n2nc3c(N4CCC(C(=O)NC5CCCCC5)CC4)nnc(C)c3c2C)cc1	·	4%	·	22%	-5%	·
CCOc1ccc(/C=C/c2nc(C#N)c(N(C)C)o2)cc1	·	-18%	·	18%	-3%	·
COc1ccc([C@]23Cc4ccccc4C(O2)C2=C(CC(C)(C)CC2=O)O3)cc1	2%[6.58 µM]	·	-38%[11.4 µM]	?	?	·
Cc1cc(C)c(NC(=O)c2sc3nc(C)[nH]c(=O)c3c2C)c(C)c1	-1%	·	-12%	7%	14%	·
Cn1c2ccccc2c(=O)c2cc(C#Cc3ccccn3)ccc21	-6%	-3%	-38%	?	20µM*	0%
CC(=O)Cn1ncc(Br)c(Br)c1=O	-1%	2%	-19%	3%	·	19%
COc1ccc(N2C(=O)CC(N3CCC(O)(c4ccc(Br)cc4)CC3)C2=O)cc1 (stereo not given)	-48%	2%	23%	4%	?	32µM*
COc1cccc(-c2cc(C(=O)NC3CC3)c3ccccc3n2)c1	-5%	-12%	-8%	-8%	-21%	-6%
NNC(=O)c1c(O)c2cccc3c2n(c1=O)CCC3	-1%	14%	-10%	1%	32µM*	4%
Cc1cc(Br)cc2c1NC(=O)C2(c1c(C)n(C)n(-c2ccccc2)c1=O)c1c(C)n(C)n(-c2ccccc2)c1=O	1%	-7%	60%	2%	45µM*	2%
O=S(c1ccccc1O)S(=O)c1ccccc1O (stereo not given)	·	4.5µM*	·	·	·	35µM*
COc1ccc(OC)c(NC(=O)CCn2cccn2)c1	·	-9%	·	18%	-2%	·
CCC(C)(C)n1nnnc1C(c1cc2cc(C)ccc2[nH]c1=O)N1CCCC1 (stereo not given)	2%	2%	-28%	2%	20µM*	-12%
Cc1nc(N2CCOCC2)nc(Oc2ccccc2)c1[N+](=O)[O-]	-1%	2%	0%	5%	7.1µM*	13%
CCN1CCOC(=O)C1CC(=O)Nc1cc(C)ccc1OC (stereo not given)	·	-16%	·	-1%	18µM*	·
Cc1ccc(-c2cn3c(n2)sc2cc(C(=O)NCCCc4ccccc4)ccc23)c(C)c1	·	-4%	·	10%	0%	·
Cc1ccc(CNS(=O)(=O)c2ccc(C(F)(F)F)cc2)n1C	1%	-1%	-5%	-12%	16µM*	-7%
CCN(CC(=O)Nc1c(F)cccc1F)C(=O)c1ccc(N2CCOCC2)c([N+](=O)[O-])c1	6%	1%	2%	9%	45µM*	6%
c1ccc2c(c1)nc1n2C2(N3CCOCC3)CCCC2C1N1CCOCC1 (stereo not given)	-5%	-2%	-42%	2%	32µM*	7%
Cc1ccc(-c2cc(C(=O)N3CCCC(C(F)(F)F)C3)c3ccccc3n2)o1 (stereo not given)	-17%	-5%	25%	-18%	28µM*	0%
SMILES	SARS PLP yeast	TbPYK inhibitor	AmpC inh no detg	AmpC inh detg	Sm TGR inh	RE007 growth inh
CCOC(=O)c1ccc(NC(=O)C(CC)Sc2nc3ncccc3o2)cc1 (stereo not given)	·	0%	·	2%	0%	·
COc1ccc(C(=O)C(OC(=O)CNC(=O)c2ccco2)c2ccccc2)cc1 (stereo not given)	6%	1%	-9%	-3%	18µM*	20%
O=C(O)c1ccc(NC2=C/C(=N/S(=O)(=O)c3ccccc3)c3ccccc3C2=O)cc1	-21%	-29%	-37%	4%	20µM*	?
COc1ccccc1C(=O)n1nc(-c2ccco2)nc1SC	-6%	-4%	-19%	3%	14µM*	10%
C/C=C\C=C\C(=O)Nc1cccc(C2=NOC3(C2)C[C@H](C(N)=O)N(C(=O)c2ccccc2C(=O)c2ccccc2)C3)c1 (stereo not given in full)	-1%	-17%	134%	-6%	3.2µM*	7%
COc1ccccc1CN1CCNC(=O)C1CC(=O)O (stereo not given)	-1%	2%	11%	-7%	79µM*	11%
CN(C)c1cc[n+](CC(=O)N2c3ccccc3Sc3ccccc32)cc1	0%	-1%	-8%	-2%	·	-21%
O=C(NCc1cccnc1)C1c2ccccc2C(=O)N1C1CCCC1 (stereo not given)	3%	-8%	20µM*	?	4%	3%
O=C(Nc1ccc(C(=O)N2CCCCC2)cc1)c1ccccc1Cl	-4%	4%	277%	2%	-14%	36%
CCOc1ccc(-c2cc3c(=O)n(CC(=O)NCc4ccc(F)cc4)ccn3n2)cc1	·	-6%	·	11%	0%	·
O=C(c1cnc(N2CCOCC2)c2ccccc12)N1CCN(c2ccccc2F)CC1	·	-3%	·	-4%	4%	·
COC(=O)c1ccc(CN(C)S(=O)(=O)c2ccc(C)cc2)o1	0%	-11%	-15%	?	8%	7%
COc1ccc(-c2nc(CS(=O)(=O)CC(=O)NC3CCCCC3C)c(C)o2)cc1 (stereo not given)	0%	-29%	22%	?	?	7%
CC(=O)/C=C/c1ccc(C)o1	3%	-21%	1%	3%	7.1µM*	2%
COCC(C)NC(=O)Cc1ccc(Cl)cc1 (stereo not given)	-1%	-13%	-11%	4%	4%	18%
Oc1c(Cl)cc(Cl)cc1/C=N/c1nc(-c2ccc(Cl)cc2)cs1	1%	3%	?	4%	?	-25%
O=C(Nc1nccs1)c1ccc(Br)o1	-32%	-3%	-5%	-9%	-3%	8%
